# Laboratory results as given in PubChem BioAssay (NCATS).
# Records with an inconclusive call do not appear. A call without a number means that no potency is given here. Active and inactive are the calls of the source. Calls follow the shape of the dose curve; as a rule, active = well fitted inhibition curve with a large enough effect; inconclusive = small, poorly fitted or top-dose-only effect; inactive = flat fitted curve, though single readings scatter.
# Test: Primary qHTS for inhibitors of nuclear receptor binding SET domain protein 2 (NSD2) in an isogenic RCH-ACV NSD2 p.E1099K mutant (9B) (AID 1645876); also: nearly all actives have a fitted effect of over 70% in size
# Conditions: RCH-ACV (leukaemia line) NSD2 E1099K (9B) viability, CellTiter-Glo, 72 h; series mostly up to 44.9 µM
row,SMILES,Potency
1,CC1(C)CC=C(C#Cc2ccccc2)c2cc(/C=C/c3ccc(C(=O)O)cc3)ccc21,inactive
2,COc1ccccc1CN[C@H]1CCCN[C@H]1c1ccccc1,inactive
3,CC[C@@H](C)[C@H](N)C(=O)N1Cc2ccccc2C1,inactive
